This note sets out measurements from PubChem BioAssay (Tox21).

Experiment [1] can be described thus: qHTS assay to identify small molecule antagonists of the glucocorticoid receptor (GR) signaling pathway - cell viability counter screen (AID 720693). Note: nearly all actives have a fitted effect of over 55% in size. On the technique in general: Quantitative high-throughput screening tests each substance at several concentrations.
Experiment [2] is described as follows: qHTS assay for identifying genotoxic compounds that show differential cytotoxicity against isogenic chicken DT40 cell lines with known DNA damage response pathways - wild type cell line (AID 743012). Note: nearly all actives have a fitted effect of over 60% in size. Note: potency is the fitted concentration of half-maximal effect. The method in brief: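 Quantitative HTS on parental DT40 cells: 40 h compound treatment at 37 C/5% CO2, with viability then determined by CellTiter-Glo luminescence. Values serve as the DNA repair-proficient reference for differential cytotoxicity.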

The nature of experiment [3]: qHTS assay to identify small molecule antagonists of the androgen receptor (AR) signaling pathway - cell viability counter screen (AID 743033; note: nearly all actives have a fitted effect of over 45% in size).
Experiment [4] concerns the target Androgen receptor (Homo sapiens) (UniProt P10275). The experiment in a line: qHTS assay to identify small molecule antagonists of the androgen receptor (AR) signaling pathway (AID 743035; active = well fitted inhibition curve with a large enough effect in the signal ratio in the repeat runs, not every such curve was filed as active; the % refers to the signal ratio). Put shortly: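 Cell line: GeneBLAzer AR-UAS-bla GripTite (HEK293). Stimulus: R1881 added after compound. Exposure: 16 h, 37C, 5% CO2. Readout: LiveBLAzer B/G FRET fluorescence after 2 h at room temperature.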

Experiment [5] has the same target. The experiment in a line: qHTS assay to identify small molecule agonists of the androgen receptor (AR) signaling pathway (AID 743036; active = well fitted activation curve with a large enough effect in the signal ratio in the repeat runs, with a control signal flat, not every such curve was filed as active; the % refers to the signal ratio). The method in brief:
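Fluorescence from a beta-lactamase FRET substrate served as read-out in AR-UAS-bla GripTite HEK293 cells. Cells were treated with DMSO-dissolved compounds for 16 h at 37C, then with LiveBLAzer B/G substrate for 2 h at room temperature.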

Experiment [6] shares this target. The experiment in a line: qHTS assay to identify small molecule agonists of the androgen receptor (AR) signaling pathway using the MDA cell line (AID 743040; note: nearly all actives have a fitted effect of over 20% in size). The method in brief:
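MDA-kb2 breast carcinoma cells carrying MMTV-luciferase (responsive to AR and GR), plated 5 h then treated 16 h with compounds at 37C, 0% CO2. Read-out was ONE-Glo luminescence after 30 min at room temperature.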

Experiment [7] in a line: qHTS assay to identify small molecule antagonists of the androgen receptor (AR) signaling pathway using the MDA cell line - cell viability counter screen (AID 743041; note: nearly all actives have a fitted effect of over 45% in size). The method in brief: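 MDA-kb2 AR-luc cells (MMTV-luciferase, AR/GR responsive) treated with compounds plus R1881 agonist for 16 h at 37C. CellTiter-Fluor added at 15.5 h; fluorescence read after 30 min in the same wells.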

Experiment [8] has as its target Androgen receptor (Homo sapiens) (UniProt P10275). Put plainly: qHTS assay to identify small molecule antagonists of the androgen receptor (AR) signaling pathway using the MDA cell line (AID 743042; note: nearly all actives have a fitted effect of over 55% in size). The method in brief:
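MDA-kb2 breast carcinoma cells carrying MMTV-luciferase (AR/GR responsive) were co-treated with compounds and the agonist R1881 for 16 h at 37C. Inhibition read as ONE-Glo luminescence; CellTiter-Fluor fluorescence measured in parallel for cytotoxicity.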

A short description of experiment [9]: qHTS assay to identify small molecule antagonists of the thyroid receptor (TR) signaling pathway - cell viability counter screen (AID 743064). Note: nearly all actives have a fitted effect of over 50% in size. The method in brief: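 Fluorescence from CellTiter-Fluor, added after 23.5 h exposure at 37 °C, reported viability of GH3.TRE-Luc cells co-treated with compound and 1 nM T3. Measured in the same wells as the luciferase TR readout.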

Experiment [10] relates to thyroid hormone receptor (rat, GH3 cells). The experiment in a line: qHTS assay to identify small molecule agonists of the thyroid receptor (TR) signaling pathway (AID 743066; calls by dose curve).
For experiment [11], the target named is Estrogen receptor (Homo sapiens) (UniProt P03372). The experiment in a line: qHTS assay to identify small molecule antagonists of the estrogen receptor alpha (ER-alpha) signaling pathway (AID 743069; active = well fitted curve in the direction sought with a large enough effect in the signal ratio in the repeat runs, not every such curve was filed as active; the % refers to the signal ratio). The method in brief: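 HEK293 ER-alpha-UAS-bla GripTite cells, held overnight in 2% charcoal-stripped FBS, 5,000 cells/well, preincubated 4 h, then compound plus 17beta-estradiol for 18 h at 37C. Beta-lactamase read by LiveBLAzer B/G FRET substrate, 2 h at room temperature.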
Estrogen receptor (Homo sapiens), sequence (P03372 whole entry, looked up): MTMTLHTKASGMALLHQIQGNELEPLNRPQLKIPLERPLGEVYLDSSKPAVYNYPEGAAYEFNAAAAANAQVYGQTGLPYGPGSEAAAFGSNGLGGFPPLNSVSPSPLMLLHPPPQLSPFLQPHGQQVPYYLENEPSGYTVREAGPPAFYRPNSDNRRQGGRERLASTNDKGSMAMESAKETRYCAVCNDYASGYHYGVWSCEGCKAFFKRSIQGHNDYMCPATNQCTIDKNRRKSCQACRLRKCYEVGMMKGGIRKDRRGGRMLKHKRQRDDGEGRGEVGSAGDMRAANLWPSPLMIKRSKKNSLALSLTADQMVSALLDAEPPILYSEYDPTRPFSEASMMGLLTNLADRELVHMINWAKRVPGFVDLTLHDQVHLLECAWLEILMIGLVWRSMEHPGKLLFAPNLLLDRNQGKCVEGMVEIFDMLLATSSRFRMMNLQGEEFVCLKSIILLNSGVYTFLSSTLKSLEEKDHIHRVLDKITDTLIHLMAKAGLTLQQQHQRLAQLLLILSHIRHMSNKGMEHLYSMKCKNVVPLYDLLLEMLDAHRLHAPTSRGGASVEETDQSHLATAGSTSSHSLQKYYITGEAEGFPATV

Experiment [12] can be described thus: qHTS assay to identify small molecule antagonists of the estrogen receptor alpha (ER-alpha) signaling pathway - cell viability counter screen (AID 743074; calls by dose curve;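 note: HEK293 cells carrying ER-alpha-UAS-bla reporter stimulated with 17beta-estradiol; nearly all actives have a fitted effect of over 45% in size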).
For experiment [13], the target named is Estrogen receptor (Homo sapiens) (UniProt P03372). Put plainly: qHTS assay to identify small molecule agonists of the estrogen receptor alpha (ER-alpha) signaling pathway (AID 743075; calls by dose curve; note: potency is the fitted concentration of half-maximal effect).
For experiment [14] the target is unchanged. Put plainly: qHTS assay to identify small molecule agonists of the estrogen receptor alpha (ER-alpha) signaling pathway using the BG1 cell line (AID 743079). Note: nearly all actives have a fitted effect of over 20% in size. Note: potency is the fitted concentration of half-maximal effect.
The nature of experiment [15]: qHTS assay to identify small molecule antagonists of the estrogen receptor alpha (ER-alpha) signaling pathway using the BG1 cell line (AID 743080; calls by dose curve;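 note: BG1 cells stimulated with 17beta-estradiol alongside compound; series mostly up to about 70 µM; nearly all actives have a fitted effect of over 25% in size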). Put shortly:
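Readout is ONE-Glo luminescence, taken 30 min at room temperature after reagent addition, preceded by a CellTiter-Fluor viability read; BG1-Luc-4E2 cells had received compound and 17beta-estradiol for 21.5 h at 37 C.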

A short description of experiment [16]: qHTS assay to identify small molecule antagonists of the estrogen receptor alpha (ER-alpha) signaling pathway using the BG1 cell line - cell viability counter screen (AID 743081).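 Note: compound given together with 17beta-estradiol as the ER stimulus; series mostly up to about 70 µM; nearly all actives have a fitted effect of over 45% in size.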
A further experiment addresses Aromatase (Homo sapiens) (UniProt P11511). The experiment in a line: qHTS assay to identify aromatase inhibitors (AID 743083). Note: series mostly up to about 70 µM; nearly all actives have a fitted effect of over 55% in size.
Experiment [17] is described as follows: qHTS assay for identifying genotoxic compounds that show differential cytotoxicity against isogenic chicken DT40 cell lines with known DNA damage response pathways - Rev3 mutant cell line (AID 743014). Note: nearly all actives have a fitted effect of over 55% in size.
Experiment [18] can be described thus: qHTS assay for identifying genotoxic compounds that show differential cytotoxicity against isogenic chicken DT40 cell lines with known DNA damage response pathways - Rad54/Ku70 mutant cell line (AID 743015). Note: nearly all actives have a fitted effect of over 60% in size.
Experiment [19] in a line: qHTS assay to identify small molecule antagonists of the thyroid receptor (TR) signaling pathway (AID 743065). Put shortly:
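GH3.TRE-Luc rat pituitary cells (two TREs driving luciferase) were dosed with compound, then stimulated with 1 nM T3 (final) for 23.5 h at 37 C. ONE-Glo luminescence was the read-out, with CellTiter-Fluor fluorescence as the cytotoxicity counter-screen.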

Results filed as inconclusive are left out. Calls of active or inactive are those of the source. Unless noted, calls come from the whole dose curve; as a rule, active = well fitted curve in the direction sought with a large enough effect in the repeat runs; inconclusive = weak or mixed curves; inactive = no such curve, though single readings can be large; an effect the other way counts as inactive or inconclusive.

Aromatase (Homo sapiens), sequence (P11511 whole entry, looked up): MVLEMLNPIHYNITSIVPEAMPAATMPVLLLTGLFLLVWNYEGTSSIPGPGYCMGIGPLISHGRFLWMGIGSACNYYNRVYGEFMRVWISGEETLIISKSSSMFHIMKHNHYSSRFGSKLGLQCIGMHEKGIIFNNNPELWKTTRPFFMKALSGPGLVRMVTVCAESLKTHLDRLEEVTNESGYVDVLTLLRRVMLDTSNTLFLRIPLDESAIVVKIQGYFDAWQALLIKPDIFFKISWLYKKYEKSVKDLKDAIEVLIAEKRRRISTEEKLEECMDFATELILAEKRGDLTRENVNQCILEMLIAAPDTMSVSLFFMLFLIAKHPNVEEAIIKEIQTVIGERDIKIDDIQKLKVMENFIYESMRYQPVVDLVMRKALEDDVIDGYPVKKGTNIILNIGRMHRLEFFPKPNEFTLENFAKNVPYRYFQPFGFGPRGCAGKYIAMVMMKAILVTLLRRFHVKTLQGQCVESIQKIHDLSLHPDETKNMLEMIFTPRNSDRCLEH
Androgen receptor (Homo sapiens), sequence (P10275 whole entry, looked up): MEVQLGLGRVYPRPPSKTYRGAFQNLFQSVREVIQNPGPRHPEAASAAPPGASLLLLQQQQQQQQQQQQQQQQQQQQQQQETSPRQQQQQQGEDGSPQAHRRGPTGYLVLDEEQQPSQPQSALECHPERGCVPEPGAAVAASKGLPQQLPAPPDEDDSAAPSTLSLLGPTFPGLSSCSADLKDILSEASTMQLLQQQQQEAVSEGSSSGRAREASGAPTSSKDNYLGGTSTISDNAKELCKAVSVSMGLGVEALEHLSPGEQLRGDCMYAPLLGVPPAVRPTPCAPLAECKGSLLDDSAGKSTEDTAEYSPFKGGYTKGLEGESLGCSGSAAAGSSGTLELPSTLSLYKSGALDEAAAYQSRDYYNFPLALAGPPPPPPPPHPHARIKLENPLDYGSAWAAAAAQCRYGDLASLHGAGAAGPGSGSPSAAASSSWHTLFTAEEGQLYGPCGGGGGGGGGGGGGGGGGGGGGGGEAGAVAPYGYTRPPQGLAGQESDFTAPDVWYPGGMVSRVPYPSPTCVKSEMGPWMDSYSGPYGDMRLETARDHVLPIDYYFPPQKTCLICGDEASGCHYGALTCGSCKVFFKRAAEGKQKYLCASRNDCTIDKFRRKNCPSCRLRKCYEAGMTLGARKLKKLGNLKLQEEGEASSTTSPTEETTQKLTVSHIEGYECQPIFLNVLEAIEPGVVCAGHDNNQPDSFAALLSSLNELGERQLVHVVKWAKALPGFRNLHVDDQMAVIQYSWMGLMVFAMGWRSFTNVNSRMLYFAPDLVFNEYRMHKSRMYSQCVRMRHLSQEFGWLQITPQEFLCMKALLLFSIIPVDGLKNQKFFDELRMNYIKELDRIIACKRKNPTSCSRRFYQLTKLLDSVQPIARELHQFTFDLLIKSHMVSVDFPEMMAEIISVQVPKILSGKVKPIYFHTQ

For the compound `CCCCCCCCCCCCCC(=O)OC`, the Potency entry in [1], in experiment [2], in experiment [4], in [9], in experiment [10] and in experiment [11] was “inactive” in each case. Further, the Potency entry in [12], in experiment [13] and in [14] was “inactive” each time. For the same compound, the call in experiment [3], in [5], in experiment [6], in [7], in experiment [8] and in [15] was inactive. Besides, the outcome (in experiment [16]; in the experiment with Aromatase (Homo sapiens)) was inactive.

In the case of `CCS(=O)(=O)CCn1c([N+](=O)[O-])cnc1C`, the Potency result in [1], in experiment [17], in [18], in experiment [9], in experiment [19] and in experiment [10] was “inactive” throughout. Also, the Potency entry in [11] and in [12] was “inactive” in each case. Also, the call (in experiment [7]; in experiment [15]; in experiment [16]; in the experiment with Aromatase (Homo sapiens)) was inactive. For the same compound, the Potency in experiment [13] was 10.2 µM [activator] (active); in experiment [14] it was 2.27 µM (active).

On to `C=C(C)C(=O)OC`, for which the Potency result in experiment [1], in [17], in experiment [18], in experiment [9], in experiment [19] and in experiment [10] was “inactive” each time. In addition, the compound was called inactive (in experiment [3]; in experiment [7]; in experiment [16]; with Aromatase (Homo sapiens)).

`C=CCOCC(CO)(COCC=C)COCC=C`: the Potency result in experiment [1], in [17], in experiment [18], in experiment [9], in experiment [19] and in experiment [10] was “inactive” throughout. Further, the Potency entry in experiment [11], in experiment [13] and in experiment [14] was “inactive” throughout. Also, the compound was called inactive (in experiment [7]; in experiment [15]; in experiment [16]; with Aromatase (Homo sapiens)).

In the case of `CNC(=O)C(c1ccccc1)c1ccccc1`, the Potency result in [1], in experiment [9], in experiment [10], in experiment [11], in experiment [12] and in experiment [13] was “inactive” throughout. Besides, the Potency entry in experiment [14] is “inactive”. Moreover, the Potency in experiment [2] is 61.1 µM (active). Besides, the result (in [3]; in experiment [7]; in experiment [15]; in experiment [16]; with Aromatase (Homo sapiens)) was inactive.

For the compound `C=CCOc1c(Br)cc(Br)cc1Br`, the Potency result in experiment [1], in experiment [17], in [18], in experiment [9], in [19] and in experiment [10] was “inactive” throughout. The Potency result in [11], in [13] and in experiment [14] was “inactive” each time. Further, the result (in experiment [3]; in [7]; in experiment [15]; in experiment [16]; with Aromatase (Homo sapiens)) was inactive.

As to `COc1cc(C=O)ccc1OC(=O)C(C)C`, the Potency entry in experiment [1], in experiment [17], in [9], in experiment [19], in experiment [10] and in [12] was “inactive” throughout. Also, the result (in experiment [3]; in experiment [7]; in [16]; with Aromatase (Homo sapiens)) was inactive.

As to `CCCCOC(=O)C(C)OC(=O)CCC` (stereo unspecified), the Potency result in experiment [1], in [17], in experiment [18], in experiment [19], in experiment [10] and in experiment [11] was “inactive” throughout. Moreover, the Potency entry in [12], in [13] and in experiment [14] was “inactive” in each case. Also, the compound was called inactive (in [3]; in [7]; in experiment [15]; in experiment [16]; with Aromatase (Homo sapiens)).

For `CCCCCCCCCCCCC`, the Potency result in experiment [1], in experiment [17], in experiment [18], in experiment [9], in [19] and in experiment [10] was “inactive” in each case. For the same compound, the Potency entry in experiment [11], in experiment [12], in experiment [13] and in [14] was “inactive” throughout. Also, the call (in [7]; in experiment [15]; in experiment [16]; in the experiment with Aromatase (Homo sapiens)) was inactive.

On to `O=C(COCCOCCOCC(=O)Nc1c(I)cc(I)c(C(=O)O)c1I)Nc1c(I)cc(I)c(C(=O)O)c1I`, for which the Potency entry in [1], in [2], in [18], in [10], in experiment [11] and in experiment [12] was “inactive” each time. Moreover, the Potency result in experiment [13] and in experiment [14] was “inactive” throughout. Moreover, the call (in experiment [7]; in experiment [15]; in experiment [16]; with Aromatase (Homo sapiens)) was inactive.
